Sa helicase inh – inhibitors of S. aureus replicative helicase, primary screen, biochemical, fluorescence unwinding readout; AID 485395, 2010; actives 0.05% (n = 120,000); replicative DNA helicase (DnaC/DnaB), Staphylococcus aureus; inhibition, % (concentration not given with the values); purified S. aureus helicase, fluorescence unwinding assay; in the data active means inhibition above about 25%, passing the limit was not always enough;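 further: 0% = mean of negative control wells and 100% = mean of positive control wells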
Sa growth inh – S. aureus growth inhibition at 42 and 30 °C, primary screen, LtaS inhibitor project, RN4220, two temperatures | OD600, 20 h, 42 °C; stronger effect = lower value | relative growth, % (concentration not given with the values) | actives 0.53% (n = 170,000);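 active means relative growth at most 50% at the other temperature and 20+ points below 30 °C, or under 10% at both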
An asterisk follows results filed as active; x = not tested or not shown. Only a selection was taken, and hits are over-represented in it overall.

SMILES	Sa helicase inh	Sa growth inh
CCOc1nc(C)ccc1-c1noc(-c2cccc(C)c2)n1	15	87
COC(=O)c1sccc1OC(=O)c1ccc(C(C)(C)C)cc1	x	106
O=C(CSc1nnc(-c2ccco2)n1C1CCCCC1)c1ccc2[nH]c(=O)oc2c1	-35	81
COc1ccc(-c2nc(SCC(=O)NCc3ccco3)c(-c3ccccc3)[nH]2)cc1	10	92
Clc1ccc(Oc2ccccc2)c(NC2=NCCC2)c1	-24	100
O=C(NCc1cccnc1)c1ccc(Br)cc1	18	x
O=C(NC(=O)c1ccccc1O)c1cccs1	x	131
CCOc1ncccc1C(=O)NCc1ccc(F)cc1	-4	89
Cn1cccc1C1=NCCO1	10	88
O=C(Nc1ccc(F)cc1)Oc1ccccc1N1CCOCC1	-6	95
C[C@H]1COc2c(C3(N)CC3)c(F)cc3c(=O)c(C(=O)O)cn1c23	x	-0.9*
O=C(Nc1c[nH]c2ccccc12)N1CCOCC1	2	3.5*
COc1cc(/C=N/c2nccs2)ccc1O	x	74
CN(C1CCCCC1)S(=O)(=O)N1CCCC(C(=O)N2CCC(C(N)=O)CC2)C1 (centres undefined)	-19	102
O=c1c2c(-c3cccs3)csc2[nH]c(=S)n1-c1ccccc1	3	108
COc1ccc(CCN(C)c2nc(N)c3c(N)nc(SCC(=O)O)cc3c2C#N)cc1OC	-18	0.7*
C=CCNC(=O)Nc1ccc(F)c(Cl)c1	25	105
O=C(CSc1ccccc1C(=O)O)NCCc1ccccc1	7	77
Cc1cc2nc(N(C)Cc3cccnc3)c3ccccc3n2n1	13	87
O=c1[nH]cc(F)c(=O)[nH]1	x	-0.5*
O=C1c2ccccc2OCC1c1ccccc1 (centres undefined)	x	90
Cc1cnc(C(=O)Nc2ccc(OC(F)F)c(Cl)c2)cn1	10	70
CC(=O)N(Cc1ccccc1)Cc1cc2ccc(C)cc2[nH]c1=O	-3	102
CN(c1ccccc1)S(=O)(=O)c1ccc(C(=O)O)cc1	25	91
OC(c1ccccc1)c1ccc2c(c1)c1c3n2CCNC3CCC1 (centres undefined)	-2	87
SMILES	Sa helicase inh	Sa growth inh
O=C(Nc1ccc([N+](=O)[O-])cc1Cl)c1cc(Cl)ccc1O	x	-0.6*
O=C1C=CC(=O)N1CCc1ccc(Cl)cc1	-17	9.7*
Cc1cc2c(CCl)cc(=O)oc2cc1C(C)C	-5	92
Nc1ccccc1NCCO	-22	88
Cn1c(=N)n(CC(=O)c2ccc(-c3ccccc3)cc2)c2ccccc21	8	117
CCC(CO)NC(=O)c1snnc1C (centres undefined)	-1	85
Cc1oc2c(c1C(=O)NCCc1ccccc1)C(=O)c1ccccc1C2=O	4	15
CN(C)CC1COc2ccccc2C1=O (centres undefined)	x	-0.4*
Oc1ccccc1C(Nc1ccccn1)c1ccc2cccnc2c1O (centres undefined)	1	4.8*
O=S(=O)(c1ccccc1)c1nc(-c2cccs2)oc1N1CCCCC1	x	106
CCOC(=O)CCC(=O)O[C@H]1[C@H](O[C@@H]2[C@@H](C)[C@H](O[C@H]3C[C@@](C)(OC)[C@@H](O)[C@H](C)O3)[C@@H](C)C(=O)O[C@H](CC)[C@@](C)(O)[C@H](O)[C@@H](C)C(=O)[C@H](C)C[C@@]2(C)O)O[C@H](C)C[C@@H]1N(C)C	x	-0.8*
CC[C@H]1OC(=O)[C@H](C)C(=O)[C@H](C)[C@@H](O[C@@H]2O[C@H](C)C[C@H](N(C)C)[C@H]2O)[C@](C)(OC)C[C@@H](C)C(=O)[C@H](C)[C@@H]2N(CCCCn3cnc(-c4cccnc4)c3)C(=O)O[C@@]21C	x	93
O=c1cc[nH]cc1-c1ccc(Cl)cc1	9	-0.8*
O=C(OCc1nnc(-c2ccccc2)o1)[C@@H]1CCCN1S(=O)(=O)c1ccc(Cl)cc1	-14	115
CS/C(=N\S(=O)(=O)c1cccs1)NC(=O)c1ccccc1	13	98
Cc1cc2oc(=O)cc(Cn3ccsc3=N)c2cc1C(C)C	6	50*
CC(=O)Nc1ccc(S(=O)(=O)NN2C(=O)/C(=C/c3ccco3)N=C2c2ccccc2)cc1C(=O)O	-2	95
CSCc1nnc(NC(=O)c2ccc(S(=O)(=O)N(C)Cc3ccccc3)cc2)o1	6	2.4*
N#CCCS(=O)(=O)c1ccc2[nH]c(=O)c(=O)[nH]c2c1	-4	86
COc1cc2c3nc4n(c(=O)c3n(C)c2cc1OC)CCS4	49*	98
Cc1cc(C)cc(OC(=O)CCN2C(=O)c3ccccc3C2=O)c1	17	-1.1*
COC(=O)C1=C(C)NC(=O)C1(NS(=O)(=O)c1ccc(C)cc1)C(F)(F)F (centres undefined)	4	72
CCN1/C(=C/c2scc[n+]2C)C=C(C)c2cc(OC)c3ccccc3c21	-40	-1.3*
CC1(C)S[C@@H]2[C@H](NC(=O)[C@H](NC(=O)N3CCNC3=O)c3ccccc3)C(=O)N2C1C(=O)O (some centres undefined)	x	-1.3*
Cn1c(O)c(N=NC(=O)c2ccccc2)c2ccccc21	6	93
SMILES	Sa helicase inh	Sa growth inh
CS(=O)c1sc(C(=O)OCc2ccccc2)c2c1C(=O)CC(C)(C)C2 (centres undefined)	x	-0.7*
CN(C)CCNC(=O)c1cc(-c2ccc(F)cc2)nc2ccccc12	-16	81
CC(C)c1cc2cc(/C=C/C(=O)O)c(O)cc2o1	8	-0.3*
CNC(=O)c1c[nH]n2c(=O)c(Cc3ccccc3F)c(C)nc12	x	105
Cc1ccc(Nc2cc(=O)[nH]c(=O)[nH]2)cc1C	x	8.5*
COc1ccc(CCN=C=S)cc1	23	9.0*
CC(C)(C)CC(=O)NCc1nc(-c2ccc(Cl)cc2)no1	17	96
CCN(CC(=O)NCc1cccs1)C(=O)c1cccc(F)c1	-2	81
CS(=O)(=O)c1ccccc1-c1nnc(NC(=O)c2ccc3c(c2)OCCO3)o1	x	74
FC(F)(F)c1cccc(N=Cc2ccccc2)c1	8	96
COc1ccccc1C(=O)OCC(=O)N1CCCCCC1	3	111
Cc1ccc(-c2nc3cccc(C)n3c2Nc2ccc3c(c2)OCO3)o1	x	2.2*
Cc1ccc(OC(=O)c2cccnc2)cc1	-5	98
Cc1c(CC#N)ccc2ccccc12	x	99
COc1ccc(CNc2nc(-c3cccnc3)nn2C(=O)C2CC2)cc1OC	-4	83
CC(C)(C)N1CC(c2nc3ccccc3[nH]2)CC1=O (centres undefined)	14	106
O=C(CCC(=O)N1CCC(c2ccccc2)=N1)N1CCN(c2ccccc2)CC1	-11	92
COc1cc2nc(Nc3ccc(C)c(C)c3)nc(N)c2cc1OC	x	95
NC(=O)CC1Sc2ccccc2NC1=O (centres undefined)	8	91
Cc1n[nH]c(C)c1CN	4	107
CC1(C)S[C@@H]2[C@H](NC(=O)[C@@H](N)c3ccc(O)cc3)C(=O)N2[C@H]1C(=O)O	x	-0.4*
